For test [1], the target named is Pantothenate synthetase (Mycobacterium tuberculosis (strain ATCC 25618 / H37Rv)) (UniProt P9WIL5). The test can be described thus: Recombinant Mtb pantothenate synthetase (PanC) inhibitors, coupled enzyme, confirmatory (AID 375; call rule not given here;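 also: 0% = full reaction with vehicle and 100% = no enzyme background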). The settings on record: coupled enzyme assay; at 10 µM, stronger effect = higher value.
Test [2] is described as follows: reducers of endogenous Her2 protein level, primary screen, SKBR3 breast tumor cells, AlphaScreen, ATP viability (AID 461;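 active = Her2 level under about 52% in both replicate screens, with viability over 70% of control, limit read from the data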;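 as to Her2 level: lower value means less Her2 protein in the cells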;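 as to viability: percent of carrier control wells set as 100% viability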). The settings on record: 18-24 h, measured here: SKBR3 viability, ATP luminescence, at 10 µM.
In test [3] the target is Receptor tyrosine-protein kinase erbB-2 (Homo sapiens) (UniProt P04626). Described as above. The settings on record: 18-24 h, at 10 µM, stronger effect = lower value.
The nature of test [4]: SK-BR-3 cell growth inhibitors, pilot screen, 24 h, human (AID 572;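 active = viability at or below 10% of carrier control in both of two separate runs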;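 also: compound exposure lasted between 18 and 24 h rather than exactly 24 h; 100% = carrier-treated control wells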). The settings on record: SK-BR-3 viability, CellTiter-Glo luminescence, at 10 µM, stronger effect = lower value.
A short description of test [5]: HUVEC growth inhibition – cell-based, human, primary screen (AID 575;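 active = viability at or below 30% in both replicate assays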;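 also: 100% = median of untreated cell wells with 0.1% DMSO on each plate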). The settings on record: HUVEC proliferation, CellTiter-Glo luminescence, 72 h; at 10 µM; stronger effect = lower value.
A short description of test [6]: growth inhibitors of H69AR lung tumor, primary screen, human, duplicate replicates (AID 580;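 active = viability at or under a set limit in both replicates, limit being median viability minus 3 SD, cut at about 48% in these data, passing the limit was not always enough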;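 also: 100% = mean luminescence of untreated wells and 0% = no signal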). The settings on record: H69AR lung tumor cells viability, ATP luminescence, 72 h; at 10 µM; stronger effect = lower value.
The nature of test [7]: reversal of MRP1-mediated doxorubicin resistance, pilot screen, H69AR cells, doxorubicin co-treatment (AID 601;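 active = viability loss from added drug above about 55%, and viability with drug at most 40%, in both replicates, limit read from the data, passing the limit was not always enough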). The settings on record: CellTiter-Glo, 72 h, at 10 µM; for differential viability (reversal): stronger effect = higher value.
Test [8] can be described thus: 384-well plate pilot, post-Golgi transport modulator project, inhibition of yeast transport mutant growth (AID 636; in the data active = inhibition above about 31%). The settings on record: absorbance 615 nm, about 18 h, stronger effect = higher value.
A short description of test [9]: growth suppression of yeast trafficking mutant, preliminary HTS, modulators of trafficking downstream of Golgi apparatus project, 1536-format plate, OD 615 nm (AID 637; in the data active = inhibition above about 30%). The settings on record: yeast transport mutant growth, absorbance 615 nm, 18 h; stronger effect = higher value.
Test [10] can be described thus: OD615 S. cerevisiae growth inhibition, permissive medium, pilot counter-assay, permissive growth control for S. cerevisiae lifespan shortening project (AID 705;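 active = growth inhibition above 25% in both replicates, a cutoff set 3 SD above the mean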). The settings on record: OD615, 24 h, at 10 µM, stronger effect = higher value.
Test [11] is described as follows: Restrictive medium S. cerevisiae growth inhibition, OD615, pilot screen of yeast lifespan reduction project, restrictive growth control (AID 706;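 active = growth inhibition above a set limit, 3 SD over mean compound inhibition, in both replicates, cut at about 43% in these data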;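 also: modified DeaD lifespan yeast strain shifted to restrictive glucose medium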). The settings on record: OD615, 48 h, at 10 µM, stronger effect = higher value.
Test [12] is described as follows: viability gain of MRP-1-high H69AR cells under doxorubicin, pilot screen, MRP-1 activator project, CellTiter-Glo, duplicate (AID 807).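 Also: compound pretreatment 18-22 h then 72 h combined with doxorubicin; 0% = doxorubicin alone and 100% = vehicle without doxorubicin.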 The settings on record: H69AR viability with doxorubicin, CellTiter-Glo luminescence; at 10 µM; stronger effect = higher value.
Test [13] can be described thus: growth suppression of beta-catenin knockout HCT116, pilot screen, human colon tumor cells (AID 823;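 active = cell viability at or below a set limit in both duplicate runs, the limit being the all-compound median minus 4 SD, cut at about 23% in these data, passing the limit was not always enough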;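 also: 0% = wells killed by 20 µM Hyamine and 100% = untreated DMSO cell wells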). The settings on record: CellTiter-Glo, 60 h, at 10 µM, stronger effect = lower value.
The nature of test [14]: growth suppression of PTEN-deleted HCT116, pilot screen, cell-based, HCT116 clonal line, CellTiter-Glo (AID 824;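 active = viability at or below 27.92% in each of two runs, the all-compound median minus 4 SD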;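 also: 0% = 20 µM Hyamine control and 100% = vehicle cell control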). The settings on record: 60 h, at 10 µM, stronger effect = lower value.
Test [15] is described as follows: inhibitors of the yeast RAM network, pilot screen, dse1pr::URA3 reporter, 5-FOA selection (AID 869;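 active = inhibition over a set limit, the all-compound mean plus 3 SD, in both replicate runs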;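 also: 0% = DMSO wells with no growth and 100% = 10 µM 1-NA-PP1 with full growth; RAM network block rescues cells from 5-FOA so hits raise OD615 growth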). The settings on record: S. cerevisiae dse1pr::URA3 5-FOA growth, OD615, 2 d, at 10 µM, stronger effect = higher value.
The nature of test [16]: RAM signaling pathway blockade in yeast – S. cerevisiae, Pdr1DBD-CYC8 efflux-inhibited sensitized strain, primary screen (AID 1298;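 active = RAM network inhibition above 8.4% in each of two replicates, 3 SD over the compound average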;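 also: 0% = DMSO untreated cells without growth and 100% = 10 µM 1-NA-PP1 full growth; higher means more yeast growth rescued from 5-FOA killing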). The settings on record: S. cerevisiae cbk1-as DSE1-URA3 strain, 5-FOA growth OD615, 2 d; at 50 µM; stronger effect = higher value.
[17] abbreviates: H69AR cells + 2 uM doxorubicin, measured here: viability with 2 uM doxorubicin, stronger effect = lower value.
The mark [18] stands for this setting: H69AR cells, compound alone cytotoxicity.

Records with an inconclusive call do not appear. Active and inactive are the calls of the source.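 The calls were made as follows, unless noted: active = viability increase at or above a cutoff of the median across tested compounds plus 3 SD (cut at about 8.5% in these data, passing the limit was not always enough); inconclusive = some gains above the cutoff, reason not given; inactive = the rest.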

Sequence of Pantothenate synthetase (Mycobacterium tuberculosis (strain ATCC 25618 / H37Rv)) (P9WIL5 whole entry, looked up): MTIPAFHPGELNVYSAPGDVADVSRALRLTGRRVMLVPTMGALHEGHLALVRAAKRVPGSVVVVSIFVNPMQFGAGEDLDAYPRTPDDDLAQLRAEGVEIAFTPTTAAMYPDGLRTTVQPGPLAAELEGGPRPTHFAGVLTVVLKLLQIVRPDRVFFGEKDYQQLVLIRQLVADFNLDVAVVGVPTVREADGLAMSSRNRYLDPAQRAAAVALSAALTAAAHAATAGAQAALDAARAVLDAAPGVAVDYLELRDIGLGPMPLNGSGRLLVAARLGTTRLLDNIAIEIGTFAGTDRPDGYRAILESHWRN
Sequence of Receptor tyrosine-protein kinase erbB-2 (Homo sapiens) (P04626 whole entry, looked up): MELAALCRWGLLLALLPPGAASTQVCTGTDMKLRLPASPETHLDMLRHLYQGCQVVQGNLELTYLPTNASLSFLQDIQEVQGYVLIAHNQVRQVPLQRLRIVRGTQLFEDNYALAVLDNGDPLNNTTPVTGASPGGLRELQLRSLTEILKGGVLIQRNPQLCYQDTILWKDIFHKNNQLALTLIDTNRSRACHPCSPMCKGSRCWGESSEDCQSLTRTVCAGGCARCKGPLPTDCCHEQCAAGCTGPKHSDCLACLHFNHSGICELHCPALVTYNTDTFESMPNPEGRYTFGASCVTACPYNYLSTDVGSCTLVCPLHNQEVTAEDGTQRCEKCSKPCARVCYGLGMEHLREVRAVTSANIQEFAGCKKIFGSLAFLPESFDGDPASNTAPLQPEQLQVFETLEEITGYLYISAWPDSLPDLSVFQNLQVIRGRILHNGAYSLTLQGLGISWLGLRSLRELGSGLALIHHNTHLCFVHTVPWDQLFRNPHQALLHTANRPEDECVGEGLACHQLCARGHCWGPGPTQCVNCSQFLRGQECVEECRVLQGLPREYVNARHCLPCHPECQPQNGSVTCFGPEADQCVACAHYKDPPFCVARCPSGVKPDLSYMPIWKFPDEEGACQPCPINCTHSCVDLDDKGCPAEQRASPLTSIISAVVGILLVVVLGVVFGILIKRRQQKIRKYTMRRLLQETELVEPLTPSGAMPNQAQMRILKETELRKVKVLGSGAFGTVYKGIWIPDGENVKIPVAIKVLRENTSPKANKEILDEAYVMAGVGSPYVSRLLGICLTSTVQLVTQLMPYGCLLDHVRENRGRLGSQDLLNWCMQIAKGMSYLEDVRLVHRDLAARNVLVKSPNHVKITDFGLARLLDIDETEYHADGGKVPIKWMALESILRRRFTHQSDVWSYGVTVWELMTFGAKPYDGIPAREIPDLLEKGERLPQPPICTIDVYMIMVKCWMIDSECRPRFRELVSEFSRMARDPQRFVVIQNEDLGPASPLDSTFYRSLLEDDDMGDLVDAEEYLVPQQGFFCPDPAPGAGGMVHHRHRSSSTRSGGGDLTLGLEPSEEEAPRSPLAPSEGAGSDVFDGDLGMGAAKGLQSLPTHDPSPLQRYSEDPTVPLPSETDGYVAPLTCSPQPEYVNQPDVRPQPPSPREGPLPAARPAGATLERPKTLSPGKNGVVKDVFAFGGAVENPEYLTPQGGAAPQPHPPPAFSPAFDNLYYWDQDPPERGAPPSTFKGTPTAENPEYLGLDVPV

With `O=C(c1cccs1)C1CN2CCC1CC2` (stereo unspecified), the inhibition in [1] was 0% (inactive); in test [8], 0.65% (inactive); in [9] it was -4.33% (inactive); in test [15] it was 0.375% (inactive). Further, the viability in test [2] is 89.5%; in test [4], 89.5% (inactive); in test [5], 94.3% (inactive); in test [6], 106% (inactive); in test [7] (setting [17]), 92.8%; in test [7] (setting [18]), 106%. For the same compound, the viability was 97.3% (inactive) in [13] and 103% (inactive) in [14]. Besides, the Her2 level in test [3] was 122% (inactive). In addition, in [7] (H69AR cells + 2 uM doxorubicin), the differential viability (reversal) was 13.5% (inactive). The growth inhibition in test [10] was -13.4% (inactive); in test [11], -12.2% (inactive). Moreover, the viability increase in test [12] is -0.68% (inactive). Moreover, the RAM network inhibition in test [16] is 5.95% (inactive).

With `CN1CCN(c2nc3ccccc3c(=O)n2-c2ccccc2)CC1`, the inhibition in test [1] is 0% (inactive); in test [8], 0.64% (inactive); in test [9], -1.17% (inactive); in test [15] it was 2.02% (inactive). For the same compound, the viability in test [2] is 98.5%; in test [4] it was 98.5% (inactive); in test [5], 79.9% (inactive); in [6], 86.3% (inactive); in test [7] (setting [17]), 89.6%; in test [7] (setting [18]), 86.3%. For the same compound, the viability in test [13] is 98.1% (inactive); in test [14], 99.3% (inactive). In test [3], the Her2 level is 104% (inactive). Also, the differential viability (reversal) in test [7] (H69AR cells + 2 uM doxorubicin) is -3.29% (inactive). Moreover, the growth inhibition in test [10] was -13.4% (inactive); in test [11], -1.59% (inactive). In addition, the viability increase in [12] is -2.67% (inactive). Further, the RAM network inhibition in test [16] was 1.34% (inactive).

As for `Cc1cccc(-n2c(-c3ccco3)nc3ccccc3c2=O)n1`, the inhibition was 0% (inactive) in test [1], -0.54% (inactive) in test [8], 49.3% (active) in test [9] and 0.505% (inactive) in test [15]. In addition, the viability in [2] is 105%; in test [4] it was 105% (inactive); in test [5], 111% (inactive); in test [6], 87.9% (inactive); in test [7] (setting [17]), 90%; in test [7] (setting [18]), 87.9%. Also, the results for the viability in test [13] and in [14] were 108% (inactive) and 99.7% (inactive), respectively. Further, the Her2 level in test [3] was 98.5% (inactive). The differential viability (reversal) in test [7] (H69AR cells + 2 uM doxorubicin) is -2.13% (inactive). The figures for the growth inhibition in test [10] and in test [11] were -16.8% (inactive) and -15.7% (inactive), respectively. Further, the viability increase in [12] is 0.12% (inactive). Besides, in test [16], the RAM network inhibition is 0.8% (inactive).

On to `Cc1cc(OC(=O)c2ccco2)c2c3c(c(=O)oc2c1)CCC3`, for which the growth inhibition was 2.81% (inactive) in test [10] and -1.05% (inactive) in [11]. The viability increase in [12] was -1.26% (inactive). In addition, the viability in test [13] was 94.3% (inactive); in test [14], 85.2% (inactive). Besides, the RAM network inhibition in test [16] was 4.5% (inactive).

Consider `CN1C(=O)C(Cc2cccc3ccccc23)C(=O)N(C)C1=O`, for which the inhibition in [1] is 6% (inactive); in test [8] it was -5.81% (inactive); in test [9] it was 0.98% (inactive); in [15], 0.305% (inactive). For the same compound, the viability in test [2] was 73.5%; in test [4], 73.5% (inactive); in test [5], 95.4% (inactive); in test [6], 85.2% (inactive); in test [7] (setting [17]), 92.4%; in [7] (setting [18]), 85.2%. In addition, the figures for the viability in test [13] and in test [14] were 92.5% (inactive) and 89.7% (inactive), respectively. For the same compound, the Her2 level in test [3] is 94% (inactive). The differential viability (reversal) in test [7] (H69AR cells + 2 uM doxorubicin) was -7.14% (inactive). The results for the growth inhibition in test [10] and in test [11] were -20.9% (inactive) and -4.64% (inactive), respectively. In addition, the viability increase in test [12] was -2.39% (inactive). Further, the RAM network inhibition in test [16] was 1.47% (inactive).

Take `CCCC(C)C1C(C#N)=C(N)Oc2c1c(=O)oc1ccccc21` (stereo unspecified): the inhibition in test [1] is 4% (inactive); in [8], -2.21% (inactive); in [9] it was -0.33% (inactive); in [15] it was 3.74% (inactive). For the same compound, the viability was 116% in test [2]; 116% (inactive) in test [4]; 66.8% (inactive) in test [5]; 67.7% (inactive) in test [6]; 79.2% in test [7] (setting [17]); 67.7% in test [7] (setting [18]). In addition, the figures for the viability in test [13] and in test [14] were 91.6% (inactive) and 97% (inactive), respectively. For the same compound, the Her2 level in test [3] is 106% (inactive). Further, the differential viability (reversal) in [7] (H69AR cells + 2 uM doxorubicin) is -11.5% (inactive). Further, the values for the growth inhibition in test [10] and in test [11] were -16.8% (inactive) and -20.1% (inactive), respectively. The viability increase in test [12] is -5.21% (inactive). Moreover, the RAM network inhibition in [16] is 8.16% (inactive).

Regarding `CCCCCCOc1ccc(CN2CCN(CCO)CC2)cc1`, the growth inhibition in test [10] was -16.7% (inactive); in [11] it was 2.46% (inactive). For the same compound, the viability increase in test [12] was -6.03% (inactive). The results for the viability in test [13] and in [14] were 60.7% (inactive) and 75.5% (inactive), respectively. In test [15], the inhibition is 2% (inactive). The RAM network inhibition in test [16] is -1.21% (inactive).

With `O=C(c1ccc2c(c1)OCO2)N1CCC2(CC1)OCCO2`, the growth inhibition is -5.96% (inactive) in [10] and -4.21% (inactive) in test [11]. For the same compound, in [12], the viability increase is 1.06% (inactive). Further, the viability was 102% (inactive) in test [13] and 97.1% (inactive) in test [14]. Moreover, the inhibition in test [15] is 0.85% (inactive). For the same compound, the RAM network inhibition in [16] was -1.11% (inactive).

In the case of `Cc1cccc(N2CCc3c2nc2ccccc2c3N)c1`, the inhibition in [1] is 0% (inactive); in test [8], -2.53% (inactive); in test [9], 7.67% (inactive); in test [15], 3.02% (inactive). For the same compound, the viability in test [2] is 84.5%; in test [4], 84.5% (inactive); in test [7] (setting [17]) it was 63.9%; in test [7] (setting [18]) it was 49.8%; in [13], 36.4% (inactive); in test [14] it was 44.5% (inactive). In addition, the Her2 level in test [3] is 86% (inactive). For the same compound, in [7] (H69AR cells + 2 uM doxorubicin), the differential viability (reversal) is -14.1% (inactive). Moreover, the growth inhibition is -1.63% (inactive) in test [10] and -0.635% (inactive) in test [11]. Also, the viability increase in test [12] is -6.21% (inactive). Further, in [16], the RAM network inhibition was 4.96% (inactive).

Consider `CCCCn1c(C)c(C(=O)OCC)c2c(CN3CCOCC3)c(O)ccc21`, for which the inhibition in [1] was 2% (inactive); in test [8] it was -4.34% (inactive); in [9], 4.33% (inactive); in [15], -0.155% (inactive). In addition, the viability in [2] was 110%; in test [4], 110% (inactive); in [5], 58.5% (inactive); in test [6], 73.3% (inactive); in [7] (setting [17]), 79.4%; in test [7] (setting [18]), 73.3%. Moreover, the viability in test [13] was 68.3% (inactive); in [14], 72.6% (inactive). In addition, in test [3], the Her2 level is 92.5% (inactive). For the same compound, the differential viability (reversal) in test [7] (H69AR cells + 2 uM doxorubicin) is -6.07% (inactive). Besides, the growth inhibition is -15.6% (inactive) in test [10] and -9.74% (inactive) in test [11]. Also, in test [12], the viability increase was -6.39% (inactive). For the same compound, the RAM network inhibition in test [16] was 2.5% (inactive).

In the case of `COc1ccc(C2SCC(=O)Nc3c2c(=O)[nH]n3C2CCCCCC2)cc1OC` (stereo unspecified), the inhibition in test [1] was 6% (inactive); in test [8], -5.6% (inactive); in [9] it was 4.1% (inactive); in [15], 0.915% (inactive). Also, the viability is 124% in test [2]; 124% (inactive) in test [4]; 105% (inactive) in test [5]; 91.3% (inactive) in test [6]; 83.8% in test [7] (setting [17]); 91.3% in [7] (setting [18]). In addition, the viability in test [13] was 92.4% (inactive). Besides, the Her2 level in test [3] was 89% (inactive). Besides, the differential viability (reversal) in [7] (H69AR cells + 2 uM doxorubicin) was 7.54% (inactive). Moreover, the growth inhibition in test [10] was -18.6% (inactive); in test [11], -6.19% (inactive). The viability increase in test [12] was -4.42% (inactive). Moreover, the RAM network inhibition in [16] is 1.3% (inactive).

Source of the values: PubChem BioAssay.
